Data: PubChem BioAssay (NCI)
Compounds without any hit were thinned out: in the full panel of roughly 83,000, 20% have a hit.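 Percent growth is the endpoint: 0 to 100 indicates growth inhibition (40 means 60% inhibition), 0 means no net growth, and negative values indicate cell death.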 Values without a mark were called inactive. Activity calls are given as the source filed them. How the source made its calls: active means growth percent below 10; inactive means the rest.

Assays:
Assay in all cases: NCI-60 one-dose screen, 48 h (100 = growth as untreated, 0 = no growth, -100 = all killed)
Conditions in all cases: 10 µM unless noted
NCI-H23 lung = tested on: NCI-H23 lung
NCI-H226 lung = tested on: NCI-H226 lung
NCI-H322M lung = tested on: NCI-H322M lung
HOP-62 NSCLC = tested on: HOP-62 NSCLC
NCI-H460 lung = tested on: NCI-H460 lung
HOP-92 NSCLC = tested on: HOP-92 NSCLC
NCI-H522 lung = tested on: NCI-H522 lung
A549/ATCC NSCLC = tested on: A549/ATCC NSCLC
786-0 renal = tested on: 786-0 renal
COLO 205 colon = tested on: COLO 205 colon
DU-145 prostate = tested on: DU-145 prostate
K-562 leukemia = tested on: K-562 leukemia
MALME-3M melanoma = tested on: MALME-3M melanoma
MDA-MB-231 breast = tested on: MDA-MB-231 breast
RXF 393 renal = tested on: RXF 393 renal
SF-268 CNS = tested on: SF-268 CNS
SF-295 CNS = tested on: SF-295 CNS
SF-539 CNS = tested on: SF-539 CNS
UACC-257 melanoma = tested on: UACC-257 melanoma
M14 melanoma = tested on: M14 melanoma

Compound | growth (NCI-H23 lung) | growth (NCI-H226 lung) | growth (NCI-H322M lung) [%] | growth (HOP-62 NSCLC) | growth (NCI-H460 lung) | growth (HOP-92 NSCLC) | growth (NCI-H522 lung) | growth (A549/ATCC NSCLC) | growth (786-0 renal) | growth (COLO 205 colon) | growth (DU-145 prostate) | growth (K-562 leukemia) | growth (MALME-3M melanoma) | growth (MDA-MB-231 breast) | growth (RXF 393 renal) | growth (SF-268 CNS) | growth (SF-295 CNS) | growth (SF-539 CNS) | growth (UACC-257 melanoma) | growth (M14 melanoma)
Cc1cc(=O)oc2cc(OCCCCOc3ccc(/C=C/C(=O)Nc4ccccc4N)cc3)ccc12 | 76% | 47.9% | 82.2 | 69.7% | 45.2% | 83% | 35.7% | 46.9% | 49.5% | 44.9% | 65.7% | 35% | 90.8% | 48.2% | 90.9% | 49.4% | 63.1% | 53.1% | 82.4% | 79.5%
COCOc1cc2c(=O)c(C)c(C(=O)N[C@@H](Cc3ccccc3)C(O)C(=O)NCc3ccccc3)oc2cc1OC (stereo not given in full) | 30% | -40.2% (active) | 80.6 | 6.54% (active) | -9.86% (active) | 27.8% | -11% (active) | 51.7% | -0.746% (active) | 49.5% | 57.3% | 40.6% | -27.7% (active) | 25.6% | -17.2% (active) | 1.19% (active) | 83.5% | -79.7% (active) | 30.2% | 65.2%
CN1C(=O)/C(=C/c2ccc(C(=O)Nc3ncc(Cc4ccc(Cl)cc4Cl)s3)cc2)SC1=S | 42.8% | 51.8% | 47.1 | 59.3% | 46.2% | 64.4% | 19.2% | 42.7% | 53.3% | 27.6% | 30.7% | 24.3% | 23.1% | 43.6% | 30.9% | 47% | 10.8% | 36.9% | 33.1% | 11.6%
Cc1ccc(NCC(=O)Cn2cc(COc3ccc(C=Nc4cnc5ccccc5c4)cc3)nn2)cc1 | 109% | 105% | 103 | 102% | 130% | 116% | 104% | 103% | 107% | 114% | 119% | 102% | 102% | 107% | 125% | 123% | 107% | 104% | 105% | 105%
C=C1CCC2C3(C)COC(c4cccc(F)c4)OC3CCC2(C)C1C/C=C1/C(=O)OCC1O (stereo not given) | -37.6% (active) | 30.7% | 53.3 | 22.6% | 8.73% (active) | -6.12% (active) | -76.1% (active) | 23.3% | -84.8% (active) | -51.5% (active) | 4.04% (active) | 10.5% | -41.9% (active) | -32.8% (active) | -70.5% (active) | 67.9% | 2.97% (active) | -72.5% (active) | -28.8% (active) | -40.7% (active)
Nc1nc(C(F)(F)F)cs1 | 104% | 98.9% | 104 | 101% | 107% | 107% | 98.3% | 103% | 98.4% | 114% | 109% | 99.9% | 103% | 117% | 112% | 99.3% | 103% | 106% | 104% | 108%
CC(=O)Nc1cccc(-c2nc3cc(-c4ccc(O)cc4)ccc3n2C)c1 | 48.8% | 49.8% | 67.1 | 54.3% | 55.4% | 93.7% | 26.7% | 35.2% | 63.2% | 56.5% | 56.5% | 35.4% | -4.44% (active) | 49.1% | 81.3% | 42.8% | 26% | 57.2% | -3.29% (active) | 24.5%
Cc1ccccc1[C@H]1C(C(=O)c2ccc(Cl)cc2)C2(N[C@@H]1c1ccccc1)C(=O)Nc1ccc(Br)cc12 (stereo not given in full) | -3.76% (active) | 25.5% | 39.4 | 31.6% | 3.51% (active) | -21.3% (active) | -17.6% (active) | 2.73% (active) | -40.5% (active) | -34.5% (active) | 15% | 1.41% (active) | 45.1% | -19.8% (active) | -29% (active) | 31% | 19.3% | 36.9% | 37.3% | 1.39% (active)
O=c1[nH]c2ccccc2cc1CSc1cccc(Nc2nccc(-c3ccc4ccccc4c3)n2)c1 | 91.6% | 80.7% | 106 | 95.3% | 98.8% | 117% | 79% | 83.6% | 75.2% | 102% | 89.6% | 64.3% | 92% | 95.6% | 81.3% | 98.1% | 88% | 98.3% | 99.3% | 86.7%
COc1cc2c(c(OC)c1OC)C(=O)CC(c1cccc(NC(=O)c3cccc(NC(=O)[C@H](C)NC(=O)OC(C)(C)C)c3)c1)O2 (stereo not given in full) | 70.4% | 53.1% | 105 | 73.6% | 76.1% | 74.4% | 21% | 59.9% | 86.4% | 81.8% | 61.7% | 40.7% | 70.3% | 69% | 90% | 53.6% | 65.9% | 85.2% | 77% | 76%
COc1cc2c(c(OC)c1OC)C(=O)CC(c1cccc(NC(=O)[C@@H](N)CC(C)C)c1)O2 (stereo not given in full) | 102% | 94.3% | 111 | 99% | 106% | 80.2% | 90% | 93.1% | 96.4% | 118% | 100% | 80.6% | 95.5% | 99.9% | 101% | 95.1% | 101% | 97.3% | 94.1% | 116%
O=C1NC(=O)/C(=C/c2ccccc2OCc2cc3ccccc3nc2Cl)S1 | 68.8% | 75.4% | 79.4 | 33.6% | 91.9% | 56.8% | 79.1% | 76.9% | 78.2% | 117% | 90.5% | 84.6% | 82.8% | 64.2% | 72.8% | 58.7% | 72% | 70.8% | 89.4% | 120%
O=C(N=Nc1c(O)[nH]c2ccc([N+](=O)[O-])cc12)c1ccc2nc(-c3ccccc3)[nH]c2c1 | 64.7% | 60.1% | 104 | 100% | 100% | 30.8% | 17.8% | 106% | 91.4% | 28.4% | 57.9% | 48.1% | 30.7% | 59.5% | 74.6% | 53.3% | 102% | 6.74% (active) | 84.6% | 83.8%
Nc1cccc(SCc2cc3ccccc3[nH]c2=O)c1 | 73.5% | 69.8% | 73.3 | 42.7% | 20% | 74.6% | 43.6% | 33.2% | 47.3% | 29% | 58.7% | 9.64% (active) | 72% | 57.2% | 81.5% | 47.7% | 19.3% | 59.9% | 48.5% | 20.5%
OCNc1ccc(-n2cnc3cc(-c4ccc(O)cc4)ccc32)cc1C(F)(F)F | 27% | 51% | 46.3 | 34.9% | 9.72% (active) | 65.1% | -15.7% (active) | 22.4% | 22.7% | 43.5% | 28.6% | 17.2% | 26.6% | 38.6% | 47.5% | 24.7% | 4.48% (active) | 23.5% | 58.4% | 11.9%
